Compound activity (PubChem)
Gal4-VP16 FLuc = Gal4-VP16 reporter inhibition counter-screen; actives 3.5% (n = 310,000); AID 2546; Potency, µM (titrated, usually from 53.6 µM), for inactives: at the top dose activity, negative = inhibition, most hits filed as inhibitors; Drosophila S2 Gal4-VP16 UAS-luciferase, luminescence, 20 h;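 further: Gal4-VP16 expression switched on by copper sulfate through the metallothionein promoter; potency means the concentration at half of the fitted maximal effect; nearly all actives have a fitted effect of over 50% in size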
ELG1 DNA repair = ELG1-dependent DNA repair inhibition; HEK293T ELG1-luciferase reporter, luminescence, 16 h; DNA damage induced by 5-fluorouridine; Potency, µM (titrated, usually from 46.1 µM), for inactives: top-dose activity change, negative = inhibition, actives largely listed as inhibitors; actives 2.3% (n = 330,000); AID 504467; further: potency means the concentration at half of the fitted maximal effect; nearly all actives have a fitted effect of over 55% in size
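5-Fluorouridine DNA damage + compound/DMSO, 2,000 cells/well, 16 h, 37 °C/5% CO2. ONE-Glo, 30 min RT, luminescence. Readout = decrease in reporter signal.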
TDP1 cell CPT = DT40-hTDP1 cell growth loss with CPT; AID 686979; Potency, µM (highest dose often 46.2 µM), for the others: at the highest dose activity change, negative = growth inhibition, usual class: inhibitors; actives 12% (n = 420,000); chicken DT40 Tdp1-/-;hTDP1 cells + 20 nM CPT, ATP luminescence, 48 h; further: potency means the concentration at half of the fitted maximal effect; nearly all actives have a fitted effect of over 55% in size
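Chicken DT40 Tdp1-/- cells complemented with human TDP1, 400 cells/well, exposed to compounds plus 20 nM camptothecin for at least 48 h at 37 C; viability read as ATP content by CellTiter-Glo luminescence.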
IL-1B inflam inh = inflammasome signaling inhibition, IL-1 beta readout; activity change, % at 57.5 µM; actives 4.7% (n = 360,000); THP-1 LPS/ATP IL-1B secretion, AlphaLISA, 16 h; stronger effect = lower value; AID 743279; in the data active means activity change below about -50%; inconclusive means mostly about -30% to -49%
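THP-1 cells pretreated 1 hr with compounds (up to 57.5 uM final), then stimulated with LPS (250 ng/mL final) plus ATP (1.25 mM final); secreted IL-1B measured by AlphaLISA after 16 hr, decreased signal indicating inhibition.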
TDP1 cell noCPT = qHTS for Inhibitors of human tyrosyl-DNA phosphodiesterase 1 (TDP1): qHTS in cells in absence of CPT; DT40 Tdp1-/- hTDP1 cells, no CPT, ATP luminescence, 48 h; Potency, µM (highest dose often 46.2 µM), for inactives: at the highest dose activity change, negative = growth inhibition, most hits filed as inhibitors; actives 15% (n = 420,000); AID 686978, 2013; further: potency means the concentration at half of the fitted maximal effect; nearly all actives have a fitted effect of over 55% in size
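Readout: luminescence from CellTiter-Glo after 30 min in the dark at RT. Cells: DT40 Tdp1-/- with stable hTDP1, 400/well. Exposure: compounds alone, ≥48 hr, 37 °C.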
RORgamma inh = blocks mouse ROR gamma transcriptional activity | P51450 | Drosophila S2 Gal4-RORgamma UAS-luciferase reporter, 20 h | Potency, µM (series often up to 53.6 µM), for inactives: at the top dose activity change, negative = inhibition, hits mostly inhibitors | actives 5.4% (n = 310,000) | AID 2551; further: potency means the concentration at half of the fitted maximal effect; nearly all actives have a fitted effect of over 60% in size
Target sequence (P51450 whole entry, looked up, the tested form may be a part): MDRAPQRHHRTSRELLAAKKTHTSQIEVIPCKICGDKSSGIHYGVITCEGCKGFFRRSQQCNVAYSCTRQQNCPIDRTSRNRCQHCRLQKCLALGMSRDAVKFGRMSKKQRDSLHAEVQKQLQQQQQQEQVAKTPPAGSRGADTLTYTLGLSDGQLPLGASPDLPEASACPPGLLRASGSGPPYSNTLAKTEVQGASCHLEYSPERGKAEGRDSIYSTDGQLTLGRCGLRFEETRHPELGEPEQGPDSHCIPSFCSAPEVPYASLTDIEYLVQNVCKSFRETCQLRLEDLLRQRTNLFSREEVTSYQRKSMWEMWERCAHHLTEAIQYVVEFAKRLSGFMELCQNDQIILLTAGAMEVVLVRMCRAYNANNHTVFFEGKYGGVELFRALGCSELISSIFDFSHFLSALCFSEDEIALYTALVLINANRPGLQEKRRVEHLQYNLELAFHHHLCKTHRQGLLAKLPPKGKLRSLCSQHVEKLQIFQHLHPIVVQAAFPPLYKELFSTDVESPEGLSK
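ROR gamma transcriptional activity was tracked as Gal4-UAS luciferase output in stably transfected Drosophila Schneider cells, with compound added 1 hr before 700 uM copper sulfate induction and a 20 hr ambient-temperature incubation.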
Starred values were filed as active, the others as inactive; i = inactive; ? = inconclusive; nt = no result given; ! = repeats disagree; [ ] = dose if it differs, or a comment. This is a sample that favours compounds with a hit; in the whole collection about 21% have one here. Unless noted, the call rests on the fitted dose curve; in most records, active means well fitted curve in the direction sought with a large enough effect; inconclusive means small, poorly fitted or top-dose-only effect, or another doubt; inactive means no such curve, though single readings can be large; an effect the other way counts as inactive or inconclusive. On the % scale 0 is the no-effect control and ±100 the full control effect.

SMILES	Gal4-VP16 FLuc	ELG1 DNA repair	TDP1 cell CPT	IL-1B inflam inh	TDP1 cell noCPT	RORgamma inh
C/C(CCN1CCCCc2nc(C)c(C)cc21)=N\O[C@@H](C)c1cc(-c2c(C)cc(C)cc2C)no1	6%[10 µM]	nt	nt	nt	nt	-28%[10 µM]
CN1CCc2c(n(CC(O)CN(CCO)CCO)c3ccccc23)C1=O (stereo unspecified)	-4%	-21%	2%	-4	-16%	?
CC(C)(C)OC(=O)CNC(=O)c1nc[nH]c1C(=O)NCc1ccccc1	?	-22%	?	19	-16%	7.1µM*
CCOC(=O)c1cc(-c2ccccc2)n(CCC(=O)NC(C)CC)c1C (stereo unspecified)	3%	?	-28%	?	-18%	?
O=C(COC(=O)CCC(=O)c1ccc(F)cc1)Nc1ccc(Cl)cn1	nt	?	-11%	15	-3%	nt
O=C(NNC(=O)c1ccccc1Br)c1cnccn1	nt	?	18µM*	16	?	nt
O=C(N[C@H]1C/C=C\C[C@H](CC(=O)N(CCO)Cc2ccccc2)C(=O)NC[C@H](c2ccccc2)OC1=O)OCC1c2ccccc2-c2ccccc21	nt	-3%	6.5µM*	-2	6.5µM*	nt
NC(c1ccccc1)c1cccs1 (stereo unspecified)	nt	nt	-21%	-9	-19%	nt
Cc1nc2ccc(Br)cn2c1C(=O)N/N=C\c1ccccc1Cl	?	0%	?	6	?	7.1µM*
C=CC[C@@H](Cc1ccc(F)cc1)C(=O)OC[C@H]1CCCN1C(=O)[C@H](CC=C)CC(=O)NCCO	nt	4%	?	9	?	nt
CC1(C(=O)NC2CCCC2)CCC(=O)N1CCc1c[nH]c2ccccc12 (stereo unspecified)	nt	nt	-4%	-16	-16%	nt
O=C(COC(=O)COc1ccccc1)Nc1ccc(Br)cc1Br	nt	16%	5%	-3	-4%	nt
Cc1cccc(-n2cc(-c3ccccc3)c3c(N4CCOCC4)ncnc32)c1	3%	18µM*	?	-67*	?	14%
Cc1nn(C(C)C(=O)NNC(=S)Nc2ccc(F)cc2)c(C)c1[N+](=O)[O-] (stereo unspecified)	-13%	15%	4%	-4	1%	?
O=C(c1ccc(Cl)c(S(=O)(=O)N2CCCC2)c1)N1CCCC(C(F)(F)F)C1 (stereo unspecified)	nt	4%	-23%	0	?	nt
CCOC(=O)C1=C(C)N(C[C@@H]2CC[C@@H](Cc3ccc(-c4ccccc4)cc3)O2)C(=O)NC1c1cccc([N+](=O)[O-])c1 (stereo partly specified)	nt	-9%	?	20	?	nt
Cc1cn(C)c(CC(=O)N2CCN(c3ccc(F)cc3)CC2)c1C(=O)O	nt	nt	4%	nt	-4%	nt
Cc1ccc(C)c(NC(=O)c2cc(S(=O)(=O)NCCc3ccccc3)ccc2F)c1	nt	nt	23µM*	nt	?	nt
COc1cc(OC)c(NC(=O)C(c2ccccc2)N2Cc3ccccc3C2=O)cc1Cl (stereo unspecified)	nt	nt	?	nt	-23%	nt
COc1cccc(NC(=S)N(CCCN2CCOCC2)Cc2cn(C)c3ccccc23)c1	?	?	9.2µM*	-13	15µM*	18µM*
COc1ccc([N+](=O)[O-])cc1NC(=O)C(C)Sc1nc(C)c(C)c(C)n1 (stereo unspecified)	-9%	?	?	-1	23µM*	13%
N#C/C(=C/c1ccc(N2CCCCC2)o1)C(=O)Nc1ccc(Cl)cc1	-12%	?	?	-13	?	-10%
COCCCn1cc(CN2CC(N3CCN(C4CCN(C)CC4)CC3)CS2(=O)=O)nn1 (stereo unspecified)	nt	nt	1%	55	-14%	nt
O=C(c1ccccc1)c1ccc2nc(N3CCN(C(=O)c4ccco4)CC3)c3nncn3c2c1	-7%	21µM*	23µM*	-20	13µM*	3%
COc1cccc(-c2c(C(=O)N/N=C/c3ccc(C)s3)nnn2-c2nonc2N)c1	5.6µM*	1%	-1%	-16	-21%	2.5µM*
SMILES	Gal4-VP16 FLuc	ELG1 DNA repair	TDP1 cell CPT	IL-1B inflam inh	TDP1 cell noCPT	RORgamma inh
COc1ccc(CNCC(O)(c2ccc(Cl)cc2)c2ccc(Cl)cc2)cc1	?	8%	15µM*	-16	18µM*	-111%
COc1ccc(Cl)cc1C(=O)CSc1nnnn1C1CCCCC1	-2%	17%	?	-5	18µM*	-3%
CN(C)CCCN(C(=O)c1ccc(S(=O)(=O)N2CCc3ccccc32)cc1)c1nc2c(Cl)cccc2s1	?	2%	?	-83*	?	?
COc1ccc(CNC(=O)CN(Cc2ccco2)C(=O)CNS(=O)(=O)c2ccccc2)cc1	5%	0%	?	-67*	-25%	28%
Cc1cccc(C)c1NC(=O)Cn1c(=O)n(Cc2ccc3c(c2)OCO3)c(=O)c2oc3ccccc3c21	nt	nt	5.2µM*	nt	4.6µM*	nt
Cc1cccc(-c2nc3scc(CCNS(=O)(=O)c4ccc(F)cc4C)n3n2)c1	nt	nt	?	nt	16µM*	nt
Cc1cccc2sc(NC(=O)c3cc(S(=O)(=O)N(C)C)ccc3N3CCCC3)nc12	-5%	?	?	-124*	18µM*	31%
CSc1ccccc1C(=O)N1CCc2ccc(NC(=O)c3ccccn3)cc2C1	nt	nt	13µM*	17	12µM*	nt
COc1ccc(OC)c(N=c2ssnc2Cl)c1	?	-12%	12µM*	-7	12µM*	18µM*
Cc1cc(SCC(=O)N2CCC(c3noc4ccc(F)cc34)CC2)nc2ccccc12	1%	21µM*	23µM*	?	?	10%
COC(=O)Cn1ccc2cc(S(=O)(=O)N3CCCCC3)ccc21	29%	6%	21µM*!	-25	?	24%
COc1cccc(-c2cc(C(=O)Nc3ccc([N+](=O)[O-])cn3)c3ccccc3n2)c1	?	13µM*	?	-5	12µM*	1%
CC1CCC(C(C)C)C(O)C1 (stereo unspecified)	-4%	nt	nt	nt	nt	22%
CCOc1ccc2c(c1)c(=O)c(S(=O)(=O)c1ccccc1)cn2CC(=O)Nc1ccccc1OC	nt	nt	5%	nt	-31%	nt
CCCC[C@H]1CCCO[C@@](C(=O)NCc2cc(C)n(C)n2)(C(F)(F)F)C1	-9%	nt	nt	nt	nt	-7%
Cn1c(=O)c2c(ncn2CCOc2ccc(Br)cc2)n(C)c1=O	?	-30%	?	42	16µM*	?
COc1cc2c(-c3ccc4cc[nH]c4c3)c(-c3ccsc3)oc(=O)c2cc1OC	nt	-30%	18µM*	-19	21µM*	nt
CC(=O)OC[C@@H]1CN(Cc2ccccc2)C[C@H](n2cnc3c(Nc4ccccc4)ncnc32)O1	nt	nt	?	-1	?	nt
c1ccc(Nc2cc(Nc3ccccc3)[nH]n2)cc1	-24%	?	?	-25	?	1%
COc1ccc(/C=N\NC(=O)c2cc(O)c(O)c(O)c2)cc1CN1CCN(c2ccc(F)cc2)CC1	-3%	-11%	?	21	?	-13%
CCCCN(C)C(=O)c1ccc2c(c1)S(=O)(=O)c1ccccc1C2=O	-14%	-1%	-16%	6	-9%	-28%
